The campaign covered roughly 300,000 compounds. About 1,200 (0.4%) were called active. About 3% were inconclusive and are not listed. Calls come from the whole dose curve; as a rule, active = well fitted inhibition curve with a large enough effect; inconclusive = small, poorly fitted or top-dose-only effect, or another doubt; inactive = no such curve, though single readings can be large or run the other way. What follows is part of a selection rich in actives, with near analogues and random picks from the rest. Where a call stands in place of a potency, no number is given.
Target: Lysosomal alpha-glucosidase (Homo sapiens) (UniProt P10253)
Assay: qHTS Assay for Inhibitors and Activators of Human alpha-Glucosidase Cleavage of Glycogen;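 note: the screen sought inhibitors and activators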
Conditions: recombinant GAA, glycogen substrate, Amplex Red glucose oxidase fluorescence; series mostly up to 76.3 µM
Source text: NIH Chemical Genomics Center [NCGC] NIH Molecular Libraries Probe Production Centers Network [MLPCN] MLPCN Grant: R03 MH084841-01 Assay Submitter (PI): Wei Zheng NCGC Assay Overview: Alpha-glucosidase is responsible for the hydrolysis of terminal, non-reducing 1,4-linked alpha-D-glucose residues, which releases alpha-D-glucose. It is a lysosomal hydrolase that is required for the degradation of a small percentage (1-3%) of cellular glycogen in humans. Deficiency of this enzyme results in glycogen-storage disease type II (GSDII), also referred to as Pompe disease, an autosomal recessive disorder. Structurally normal glycogen is accumulated in the lysosomes and cytoplasm in affected patients, primarily in muscle tissues. Excessive glycogen storage within lysosomes may interrupt normal functioning of other organelles and leads to cellular injury. In turn, this leads to enlargement and dysfunction of the entire organ involved (eg: cardiomyopathy and muscle weakness). It has been reported that the improper folding and trafficking of alpha-glucosidase resulting from genetic mutations may account for a significant number of Pompe patients. […] We optimized this alpha-glucosidase assay in 1536-well plate format for identification of novel small molecule inhibitors or activators with structures other than the sugar analogs in order to develop new pharmacological chaperones. Previous assays of alpha-Glucosidase have utilized a non-natural fluorescent substrate to probe enzyme activity. The present assay measures enzyme activity on glycogen using a coupled-assay system to glucose oxidase.
NCGC Assay Protocol Summary: This is an enzyme assay using glycogen from bovine liver (Sigma catalog #: G0885) as the substrate and recombinant human alpha-glucosidase as the enzyme preparation. Upon hydrolysis of the substrate, the glucose product can be detected using the Amplex Red Glucose Oxidase Assay Kit (Invitrogen catalog #: A22189). The product of this reaction can be read with a fluorescence plate reader with an excitation at 573 nm and an emission at 610 nm. Data were normalized to the controls for basal activity (without enzyme) and 100% activity (with enzyme). The AC50 values were determined from concentration-response data modeled with the standard Hill equation. Assay buffer for enzyme reaction: 50 mM citric acid (titrated with potassium phosphate to pH 5.0), 0.01% Tween-20 (pH 5.0 is an optimal condition for this enzyme assay) Assay buffer for Amplex Red reaction: Tris-HCl, pH 7.5 1536-well assay protocol for the alpha-glucosidase assay: (1) Add 2 ul/well alpha-glucosidase enzyme solution (4 nM final) (2) Add 23 nL compounds in DMSO solution. The final titration was 0.7 nM to 77 uM. (3) Add 1 ul of glycogen substrate solution (30 ug) (4) Incubate at 37 C for 40 min (5) Add 2 ul tris-HCl buffer with Amplex Red reagents (6) Incubate 45 min at room temperature. (7) Detect the assay plate in a ViewLux plate reader (PerkinElmer) with Ex=573 nm and Em=610nm. Keywords: Alpha-glucosidase, Pompe Disease, pharmacological chaperone, chaperone therapy, high throughput screening, alpha-glucosidase inhibitor, MLSMR, MLSCN, NIH Roadmap, qHTS and NCGC
Potency is the fitted concentration of half-maximal effect.

Row | SMILES | Potency
1 | Cc1ccc(NNC(=O)c2cccs2)cc1Cl | 14.1 µM (active)
2 | COc1cccc(-c2nc(CS(=O)(=O)CC(=O)N3CCN(c4cc(C)ccc4C)CC3)c(C)o2)c1 | inactive
3 | COc1ccc(-c2noc(CSc3nc4ccc(C)cc4[nH]3)n2)cc1 | inactive
4 | O=C(NNS(=O)(=O)c1ccccc1C(F)(F)F)c1cc2ncc(C(F)(F)F)cc2s1 | 28.2 µM (active)
5 | Cc1cc(C)c2c(-n3cccc3)c(NC(=O)OCc3ccccc3)sc2n1 | inactive
6 | CC(=O)Nc1ccc(NC(=O)CCCc2nc(-c3ccc(C(C)(C)C)cc3)no2)cc1 | inactive
7 | COc1ccc(N2CCN(c3cc(C)nc4nncn34)CC2)cc1 | inactive
8 | CC(=O)N1CCN(c2ccc(NCc3ccc(C(C)C)cc3)cc2)CC1 | 31.6 µM (active)
9 | O=C(CN1CCN(c2ccccc2)CC1)Nc1ccc(F)cc1 | inactive
10 | Cc1cccc(OCCSc2nc3ccccc3n2CC(=O)N2CCCCC2)c1C | inactive
11 | COc1ccc(S(=O)(=O)Nc2cc3c(C(=O)OC(C)C)c(C)oc3c3ccccc23)cc1 | inactive
12 | Cc1ccccc1CNC(=O)CCCn1nc(C)c2sc3ccccc3c2c1=O | inactive
13 | CCc1ccc(NC(=O)C2CCCN2S(=O)(=O)c2ccc3nc(-c4ccccc4)[nH]c3c2)cc1 (configuration not stated) | inactive
14 | COC(=O)Nc1sc2nc(C)cc(C)c2c1-n1cccc1 | inactive
15 | Cn1cnc([N+](=O)[O-])c1Sc1n[nH]c(N)n1 | inactive
16 | O=C(CN1CCOCC1)Nc1ccccc1 | inactive
17 | CC/C(C)=N/Nc1nc2sc3c(c2c(=O)[nH]1)CC(C)(C)OC3 | inactive
18 | COc1ccc(-c2cc(C(F)(F)F)nc(SCC(=O)N(C)Cc3ccccc3)n2)cc1OC | inactive
19 | O=C(NNC(=O)c1ccc(Cl)cc1Cl)c1cccs1 | inactive
20 | Cc1ccc(C(=O)NNC(=O)c2cccs2)cc1 | inactive
21 | Cc1cc(C)c2c(-n3cccc3)c(C(=O)NNS(=O)(=O)c3ccc(F)cc3)sc2n1 | 31.6 µM (active)
22 | O=C(O)C1CCN(c2ccc([N+](=O)[O-])cc2[N+](=O)[O-])CC1 | inactive
23 | O=C(COC(=O)c1ccccc1C(=O)N1CCN(c2ccccc2)CC1)NCc1ccccc1 | inactive
24 | COc1ccc(N2CCN(c3ccc([N+](=O)[O-])cc3Cl)CC2)cc1 | inactive
25 | CCCc1nc2ccccc2c(=O)n1/N=C/c1ccc(O)c(O)c1 | 11.2 µM (active)
26 | O=[N+]([O-])c1ccccc1Nc1ccc(O)cc1 | 10 µM (active)

Row | SMILES | Potency
27 | S=C(NCCc1ccccc1)N1CCCCC1 | inactive
28 | Cn1cnc([N+](=O)[O-])c1Sc1ccccc1 | inactive
29 | Cc1nc(NNC(=O)c2ccccc2)cc(-c2ccccc2)n1 | 22.4 µM (active)
30 | COc1ccccc1-c1nc(SC)n[nH]1 | inactive
31 | O=C(CS(=O)(=O)c1ccc(C(F)(F)F)cn1)NNC(=O)c1ccccc1 | inactive
32 | CCOc1ccc(N(CC)S(=O)(=O)N2CCCC(C(=O)NCc3ccc(SC)cc3)C2)cc1 (configuration not stated) | inactive
33 | CC1=C(C(=O)OCc2ccc(C)cc2)C(c2ccccc2Cl)CC(=O)N1 (configuration not stated) | inactive
34 | COc1ccc(Cn2cc(C(=O)c3ccc(C)cc3)c(=O)c3cc(OC)c(OC)cc32)cc1 | inactive
35 | Cc1cc(C)n2nc(C(=O)Oc3ccc4c(c3)OCO4)nc2n1 | 12.5 µM (active)
36 | CCc1nn(CC(=O)N2CCN(c3ccc(Cl)cc3)CC2)c(=O)c2cc3occc3n12 | inactive
37 | CCc1ccc(NC(=O)c2sc3nc4c(cc3c2N)CN(CC)CC4)cc1 | inactive
38 | COc1ccc(NC(=O)NC(C)c2c(-n3cccc3)sc(C)c2C)cc1OC (configuration not stated) | inactive
39 | CCC(O)CNc1nc(-n2nc(C)cc2C)nc2sc3c(c12)CC(C)(C)OC3 (configuration not stated) | inactive
40 | Cc1cc(C(=O)NNS(=O)(=O)c2ccccc2C(F)(F)F)nn1C(C)(C)C | inactive
41 | COc1ccc(S(=O)(=O)c2cn(C)c3cc(N4CCCCC4)c(F)cc3c2=O)cc1 | inactive
42 | Cc1cc(Nc2ccccc2)n(C(=O)c2ccc(N)cc2)n1 | inactive
43 | O=C(Cn1nc(C(F)(F)F)c2c1CCCC2)Nc1ccc(Cl)cc1 | inactive
44 | N#CCCn1ncc2ccccc21 | inactive
45 | Fc1ccccc1N=C1Nc2cccc3cccc1c23 | inactive
46 | Cc1ccc(S(=O)(=O)Nc2ccccc2CNc2c(C)n(C)n(-c3ccccc3)c2=O)cc1 | 28.2 µM (active)
47 | COc1ccc(CNC(=O)c2cc3c(-c4ccccc4F)nn(C)c3s2)c(OC)c1 | inactive
48 | COc1c(O)cc2oc(-c3ccc(O)c(O)c3)cc(=O)c2c1O | 10 µM (active)
49 | CCc1ccc(NC(=O)Cn2c(=O)n(CCC(=O)NCc3ccc4c(c3)OCO4)c(=O)c3ccccc32)cc1 | inactive
50 | CCCS(=O)(=O)c1c(Nc2ccccc2C)sc(C(=O)c2ccccc2)c1N | inactive
51 | O=C(CSCc1cnn(-c2ccccc2)c1-n1cccc1)NCc1ccccc1Br | inactive
52 | Cc1cc(Nc2ccccc2)n(CCC#N)n1 | 19.8 µM (active)

Source: PubChem BioAssay AID2100 (National Center for Advancing Translational Sciences (NCATS), 2009)
